Results as given in PubChem BioAssay AID1159580 (chemical genetic matrix, 2015).
“And” between values parts separate entries of the source, which are not always exact repeats. Equal values may be shown once. The campaign covered roughly 5,500 compounds. About 2,000 (36%) were called active. Not shown: some 18% with an inconclusive outcome. Rule as the data show it: active = normalized growth mostly below about 0.91 (no sharp cut-off); inconclusive = no clear call, values can overlap the other calls; inactive = mostly above about 0.92. The list shows a part of the results.

Experiment: chemical genetic growth profiling, strain panel (AID 1159580);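 also: tested at 20 µM; growth read once vehicle control cultures reached saturation at 30 °C; 1 = growth at the plate median or of vehicle wells; lower values mean less growth of the strain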
Details: growth OD
[1] = S. cerevisiae deletion strains, locus YDL101C, strain DUN1, stronger effect = lower value
[2] = S. cerevisiae deletion strains, locus YHR030C, strain SLT2, stronger effect = lower value
[3] = S. cerevisiae deletion strains, locus YHR079C, strain IRE1, stronger effect = lower value
[4] = S. cerevisiae deletion strains, locus YJL095W, strain BCK1, stronger effect = lower value
[5] = S. cerevisiae deletion strains, locus YJR066W, strain TOR1, stronger effect = lower value
[6] = S. cerevisiae deletion strains, locus YLR113W, strain HOG1, stronger effect = lower value
[7] = S. cerevisiae deletion strains, locus YNL183C, strain NPR1, stronger effect = lower value
[8] = S. cerevisiae deletion strains, locus YOR061W, strain CKA2, stronger effect = lower value
[9] = S. cerevisiae deletion strains, locus YOR231W, strain MKK1, stronger effect = lower value
[10] = S. cerevisiae deletion strains, locus YPL256C, strain CLN2, stronger effect = lower value

Measured: normalized growth

CC(=O)C(Sc1nc2ccccc2s1)C(C)=O
active: S. cerevisiae deletion strains, locus YER123W, strain YCK3, stronger effect = lower value 0.595 | S. cerevisiae deletion strains, locus YGR092W, strain DBF2, stronger effect = lower value 0.343 | [2] 0.63 | S. cerevisiae deletion strains, locus YJL157C, strain FAR1, stronger effect = lower value 0.68 | S. cerevisiae deletion strains, locus YKL067W, strain YNK1, stronger effect = lower value 0.694 | [6] 0.591 | S. cerevisiae deletion strains, locus YNL006W, strain LST8, stronger effect = lower value 0.901 | [7] 0.561 | [10] 0.6
inactive: S. cerevisiae deletion strains, locus YAR019C, strain CDC15, stronger effect = lower value 0.896 | S. cerevisiae deletion strains, locus YBL105C, strain PKC1, stronger effect = lower value 0.919 | S. cerevisiae deletion strains, locus YBR135W, strain CKS1, stronger effect = lower value 0.915 | S. cerevisiae deletion strains, locus YBR136W, strain MEC1, stronger effect = lower value 0.923 | S. cerevisiae deletion strains, locus YBR160W, strain CDC28, stronger effect = lower value 0.909 | S. cerevisiae deletion strains, locus YDL017W, strain CDC7, stronger effect = lower value 0.919 | S. cerevisiae deletion strains, locus YDL028C, strain MPS1, stronger effect = lower value 0.906 | [1] 0.979 | S. cerevisiae deletion strains, locus YDL108W, strain KIN28, stronger effect = lower value 0.93 | S. cerevisiae deletion strains, locus YDL132W, strain cdc53, stronger effect = lower value 0.91 | S. cerevisiae deletion strains, locus YDL214C, strain PRR2, stronger effect = lower value 0.713 | S. cerevisiae deletion strains, locus YDR052C, strain DBF4, stronger effect = lower value 0.916 | S. cerevisiae deletion strains, locus YDR054C, strain cdc34, stronger effect = lower value 0.906 | S. cerevisiae deletion strains, locus YDR226W, strain ADK1, stronger effect = lower value 0.937 | S. cerevisiae deletion strains, locus YDR477W, strain SNF1, stronger effect = lower value 0.778 | S. cerevisiae deletion strains, locus YER133W, strain GLC7, stronger effect = lower value 0.812 | S. cerevisiae deletion strains, locus YFL009W, strain cdc4, stronger effect = lower value 0.892 | S. cerevisiae deletion strains, locus YFL029C, strain CAK1, stronger effect = lower value 0.9 | S. cerevisiae deletion strains, locus YFR003C, strain YPI1, stronger effect = lower value 0.926 | S. cerevisiae deletion strains, locus YFR019W, strain FAB1, stronger effect = lower value 0.836 | S. cerevisiae deletion strains, locus YFR028C, strain CDC14, stronger effect = lower value 0.922 | S. cerevisiae deletion strains, locus YGR040W, strain KSS1, stronger effect = lower value 0.798 | S. cerevisiae deletion strains, locus YGR052W, strain FMP48, stronger effect = lower value 0.667 | [3] 0.547 | S. cerevisiae deletion strains, locus YHR082C, strain KSP1, stronger effect = lower value 0.785 | S. cerevisiae deletion strains, locus YHR205W, strain SCH9, stronger effect = lower value 0.948 | S. cerevisiae deletion strains, locus YIL147C, strain SLN1, stronger effect = lower value 0.921 | [4] 0.521 | S. cerevisiae deletion strains, locus YJL128C, strain PBS2, stronger effect = lower value 0.918 | S. cerevisiae deletion strains, locus YJR016C, strain ILV3, stronger effect = lower value 0.916 | S. cerevisiae deletion strains, locus YJR066W, strain TOR1 (second series), stronger effect = lower value 0.795 | [5] 0.682 | S. cerevisiae deletion strains, locus YKL048C, strain ELM1, stronger effect = lower value 0.929 | S. cerevisiae deletion strains, locus YKL101W, strain HSL1, stronger effect = lower value 0.866 | S. cerevisiae deletion strains, locus YKL193C, strain SDS22, stronger effect = lower value 0.907 | S. cerevisiae deletion strains, locus YKL203C, strain TOR2, stronger effect = lower value 0.879 | S. cerevisiae deletion strains, locus YLR133W, strain CKI1, stronger effect = lower value 0.765 | S. cerevisiae deletion strains, locus YLR403W, strain SFP1, stronger effect = lower value 0.764 | S. cerevisiae deletion strains, locus YML070W, strain DAK1, stronger effect = lower value 0.699 | S. cerevisiae deletion strains, locus YMR001C, strain CDC5, stronger effect = lower value 0.91 | S. cerevisiae deletion strains, locus YMR205C, strain PFK2 (second series), stronger effect = lower value 0.749 | S. cerevisiae deletion strains, locus YMR277W, strain FCP1, stronger effect = lower value 0.892 | S. cerevisiae deletion strains, locus YNL020C, strain ARK1, stronger effect = lower value 0.739 | S. cerevisiae deletion strains, locus YNL161W, strain CBK1, stronger effect = lower value 0.906 | S. cerevisiae deletion strains, locus YNL207W, strain RIO2, stronger effect = lower value 0.937 | S. cerevisiae deletion strains, locus YNL222W, strain SSU72, stronger effect = lower value 0.907 | S. cerevisiae deletion strains, locus YNL307C, strain MCK1 (second series), stronger effect = lower value 0.807 | S. cerevisiae deletion strains, locus YOL078W, strain AVO1, stronger effect = lower value 0.908 | S. cerevisiae deletion strains, locus YOL136C, strain PFK27, stronger effect = lower value 0.694 | [8] 0.752 | S. cerevisiae deletion strains, locus YOR119C, strain RIO1, stronger effect = lower value 0.827 | [9] 0.591 | S. cerevisiae deletion strains, locus YOR329C, strain SCD5, stronger effect = lower value 0.925 | S. cerevisiae deletion strains, locus YPL031C, strain PHO85, stronger effect = lower value 0.729 | S. cerevisiae deletion strains, locus YPL153C, strain RAD53, stronger effect = lower value 0.734 | S. cerevisiae deletion strains, locus YPL204W, strain HRR25, stronger effect = lower value 0.757 | S. cerevisiae deletion strains, locus YPL209C, strain IPL1, stronger effect = lower value 0.914 | S. cerevisiae deletion strains, locus YPR025C, strain CCL1, stronger effect = lower value 0.916 | S. cerevisiae deletion strains, locus YPR106W, strain ISR1, stronger effect = lower value 0.945 | S. cerevisiae deletion strains, locus YPR111W, strain DBF20, stronger effect = lower value 0.946 | S. cerevisiae deletion strains, strain NNK1, stronger effect = lower value 0.948 | S. cerevisiae deletion strains, strain TSCII, stronger effect = lower value 0.891

CC(C)C1=CC2=CCC3[C@](C)(CCC[C@]3(C)C(=O)O)C2CC1 (stereo partly specified)
0.782 (active) and 0.89 (inactive): [4]
0.996 (inactive) and 0.843 (active): [2]
active: S. cerevisiae deletion strains, locus YDR162C, strain NBP2, stronger effect = lower value 0.724 | [3] 0.851 | S. cerevisiae deletion strains, locus YLR039C, strain RIC1, stronger effect = lower value 0.637 | S. cerevisiae deletion strains, locus YLR262C, strain YPT6, stronger effect = lower value 0.542 | S. cerevisiae deletion strains, locus YLR418C, strain cdc73, stronger effect = lower value 0.781 | S. cerevisiae deletion strains, locus YMR307W, strain GAS1, stronger effect = lower value 0.502 | S. cerevisiae deletion strains, locus YOR184W, strain ser1, stronger effect = lower value 0.801 | [9] 0.859 | [10] 0.824
inactive: S. cerevisiae deletion strains, locus YAL013W, strain DEP1, stronger effect = lower value 0.957 | S. cerevisiae deletion strains, locus YBR021W, strain FUR4, stronger effect = lower value 1.03 | S. cerevisiae deletion strains, locus YBR229C, strain ROT2, stronger effect = lower value 0.935 | S. cerevisiae deletion strains, locus YCL029C, strain bik1, stronger effect = lower value 0.995 | S. cerevisiae deletion strains, locus YDL035C, strain GPR1, stronger effect = lower value 0.918 | S. cerevisiae deletion strains, locus YDL074C, strain BRE1, stronger effect = lower value 0.923 | [1] 0.946 | S. cerevisiae deletion strains, locus YDL134C, strain PPH21, stronger effect = lower value 0.935 | S. cerevisiae deletion strains, locus YDL185W, strain tfp1, stronger effect = lower value 0.975 | S. cerevisiae deletion strains, locus YDL192W, strain arf1, stronger effect = lower value 0.939 | S. cerevisiae deletion strains, locus YDR101C, strain arx1, stronger effect = lower value 1.05 | S. cerevisiae deletion strains, locus YDR150W, strain NUM1, stronger effect = lower value 0.981 | S. cerevisiae deletion strains, locus YDR318W, strain mcm21, stronger effect = lower value 0.925 | S. cerevisiae deletion strains, locus YDR388W, stronger effect = lower value 0.981 | S. cerevisiae deletion strains, locus YDR502C, strain sam2, stronger effect = lower value 0.952 | S. cerevisiae deletion strains, locus YEL061C, strain CIN8, stronger effect = lower value 0.97 | S. cerevisiae deletion strains, locus YER110C, stronger effect = lower value 0.99 | S. cerevisiae deletion strains, locus YER155C, strain BEM2, stronger effect = lower value 1.02 | S. cerevisiae deletion strains, locus YER167W, strain BCK2, stronger effect = lower value 0.994 | S. cerevisiae deletion strains, locus YGL078C, strain dbp3, stronger effect = lower value 0.978 | S. cerevisiae deletion strains, locus YGL086W, strain mad1, stronger effect = lower value 1.02 | S. cerevisiae deletion strains, locus YGL248W, strain PDE1, stronger effect = lower value 0.928 | S. cerevisiae deletion strains, locus YGR135W, strain pre9, stronger effect = lower value 0.94 | S. cerevisiae deletion strains, locus YGR252W, strain gcn5, stronger effect = lower value 0.986 | S. cerevisiae deletion strains, locus YHR079C, strain IRE1 (second series), stronger effect = lower value 0.974 | S. cerevisiae deletion strains, locus YHR094C, strain hxt1, stronger effect = lower value 0.976 | S. cerevisiae deletion strains, locus YHR129C, strain ARP1, stronger effect = lower value 0.967 | S. cerevisiae deletion strains, locus YHR200W, strain rpn10, stronger effect = lower value 0.995 | S. cerevisiae deletion strains, locus YIL066C, strain RNR3, stronger effect = lower value 0.937 | S. cerevisiae deletion strains, locus YIL073C, strain SPO22, stronger effect = lower value 0.902 | S. cerevisiae deletion strains, locus YIL125W, strain kgd1, stronger effect = lower value 1 | S. cerevisiae deletion strains, locus YIR030C, strain dcg1, stronger effect = lower value 0.974 | S. cerevisiae deletion strains, locus YJL134W, strain LCB3, stronger effect = lower value 0.977 | S. cerevisiae deletion strains, locus YJL168C, strain set2, stronger effect = lower value 0.977 | S. cerevisiae deletion strains, locus YJL187C, strain SWE1 (second series), stronger effect = lower value 0.96 | S. cerevisiae deletion strains, locus YJR043C, strain POL32, stronger effect = lower value 1.02 | [5] 0.857 | S. cerevisiae deletion strains, locus YKL009W, strain mrt4, stronger effect = lower value 0.958 | S. cerevisiae deletion strains, locus YKL068W, stronger effect = lower value 0.971 | S. cerevisiae deletion strains, locus YKL085W, strain MDH1 (second series), stronger effect = lower value 0.966 | S. cerevisiae deletion strains, locus YKL085W, strain MDH1, stronger effect = lower value 0.966 | S. cerevisiae deletion strains, locus YKL190W, strain CNB1, stronger effect = lower value 0.958 | S. cerevisiae deletion strains, locus YKR001C, strain vps1, stronger effect = lower value 1.01 | S. cerevisiae deletion strains, locus YLR058C, strain SHM2, stronger effect = lower value 0.944 | S. cerevisiae deletion strains, locus YLR102C, strain apc9, stronger effect = lower value 0.985 | [6] 0.859 | S. cerevisiae deletion strains, locus YLR268W, strain sec22, stronger effect = lower value 1.01 | S. cerevisiae deletion strains, locus YLR330W, strain CHS5, stronger effect = lower value 0.984 | S. cerevisiae deletion strains, locus YLR342W, strain FKS1 (second series), stronger effect = lower value 0.859 | S. cerevisiae deletion strains, locus YLR371W, strain rom2, stronger effect = lower value 0.992 | S. cerevisiae deletion strains, locus YML016C, strain PPZ1, stronger effect = lower value 0.966 | S. cerevisiae deletion strains, locus YML032C, strain rad52, stronger effect = lower value 0.949 | S. cerevisiae deletion strains, locus YML124C, strain tub3, stronger effect = lower value 0.979 | S. cerevisiae deletion strains, locus YMR078C, strain ctf18, stronger effect = lower value 0.974 | S. cerevisiae deletion strains, locus YMR223W, strain ubp8, stronger effect = lower value 0.923 | S. cerevisiae deletion strains, locus YNL067W, strain RPL9B, stronger effect = lower value 0.972 | S. cerevisiae deletion strains, locus YNL153C, strain GIM3, stronger effect = lower value 0.967 | [7] 0.894 | S. cerevisiae deletion strains, locus YNL233W, strain BNI4, stronger effect = lower value 0.987 | S. cerevisiae deletion strains, locus YNL250W, strain rad50, stronger effect = lower value 0.963 | S. cerevisiae deletion strains, locus YNL271C, strain bni1, stronger effect = lower value 0.963 | S. cerevisiae deletion strains, locus YNL298W, strain CLA4, stronger effect = lower value 0.995 | S. cerevisiae deletion strains, locus YNL307C, strain MCK1, stronger effect = lower value 0.945 | S. cerevisiae deletion strains, locus YNR052C, strain pop2, stronger effect = lower value 0.95 | S. cerevisiae deletion strains, locus YOL006C, strain TOP1, stronger effect = lower value 0.937 | S. cerevisiae deletion strains, locus YOL012C, strain htz1 1.21 | S. cerevisiae deletion strains, locus YOL147C, strain pex11, stronger effect = lower value 0.987 | [8] 0.921 | S. cerevisiae deletion strains, locus YOR069W, strain VPS5, stronger effect = lower value 0.972 | S. cerevisiae deletion strains, locus YOR136W, strain idh2, stronger effect = lower value 0.999 | S. cerevisiae deletion strains, locus YOR144C, strain elg1, stronger effect = lower value 0.982 | S. cerevisiae deletion strains, locus YOR316C, strain cot1, stronger effect = lower value 0.979 | S. cerevisiae deletion strains, locus YPL241C, strain CIN2, stronger effect = lower value 0.967 | S. cerevisiae deletion strains, locus YPR119W, strain clb2, stronger effect = lower value 0.977 | S. cerevisiae deletion strains, locus YPR141C, strain kar3, stronger effect = lower value 0.958 | S. cerevisiae deletion strains, locus YPR163C, strain tif3, stronger effect = lower value 0.976 | S. cerevisiae deletion strains, locus YPR167C, strain met16, stronger effect = lower value 0.98 | S. cerevisiae deletion strains, strain wtn01, stronger effect = lower value 1.06 | S. cerevisiae strains, strain wild type, stronger effect = lower value 0.962
